Results as given in paper PMC11062922 (Nature Chemical Biology, 2023).
Read-outs that look alike come from different tables or passages of the source.

Columns and labels:
ERN1 = details: read-out: apparent Kd, n = 1
GAK = details: read-out: apparent Kd, n = 1

Substance: Lestaurtinib
- potency estimated from few doses (ERN1; compound concentrations:100 nM and 1000 nM (sheet 'Lestaurtinib' of Supplementary Table 1),run:Lestaurtinib_02765_R2,Plate:MR026): 84.8 nM
- potency estimated from few doses (ERN1; compound concentrations:100 nM and 1000 nM (sheet 'Lestaurtinib' of Supplementary Table 1),run:Lestaurtinib_02765_R3,Plate:MR026): 113 nM
- potency estimated from few doses (ERN1; compound concentrations:100 nM and 1000 nM (sheet 'Lestaurtinib' of Supplementary Table 1),run:Lestaurtinib_02766_R1,Plate:MR027): 29.6 nM
- potency estimated from few doses (ERN1; compound concentrations:100 nM and 1000 nM (sheet 'Lestaurtinib' of Supplementary Table 1),run:Lestaurtinib_02766_R2,Plate:MR027): 54.9 nM
- potency estimated from few doses (ERN1; compound concentrations:100 nM and 1000 nM (sheet 'Lestaurtinib' of Supplementary Table 1),run:Lestaurtinib_02766_R3,Plate:MR027): 73.5 nM
- potency estimated from few doses (ERN1; compound concentrations:100 nM and 1000 nM (sheet 'Lestaurtinib' of Supplementary Table 1),run:Lestaurtinib_02768_R1,Plate:MR028): 51.4 nM
- potency estimated from few doses (ERN1; compound concentrations:100 nM and 1000 nM (sheet 'Lestaurtinib' of Supplementary Table 1),run:Lestaurtinib_02768_R2,Plate:MR028): 55.4 nM
- potency estimated from few doses (ERN1; compound concentrations:100 nM and 1000 nM (sheet 'Lestaurtinib' of Supplementary Table 1),run:Lestaurtinib_02795_R2,Plate:MR022): 59.6 nM
- potency estimated from few doses (ERN1; compound concentrations:100 nM and 1000 nM (sheet 'Lestaurtinib' of Supplementary Table 1),run:Lestaurtinib_02802_R1,Plate:MR029): 60.8 nM
- potency estimated from few doses (ERN1; compound concentrations:100 nM and 1000 nM (sheet 'Lestaurtinib' of Supplementary Table 1),run:Lestaurtinib_02802_R3,Plate:MR029): 176 nM
- potency estimated from few doses (ERN1; compound concentrations:100 nM and 1000 nM (sheet 'Lestaurtinib' of Supplementary Table 1),run:Lestaurtinib_02896_R3,Plate:MR030): 48.9 nM
- potency estimated from few doses (ERN1; compound concentrations:100 nM and 1000 nM (sheet 'Lestaurtinib' of Supplementary Table 1),run:Lestaurtinib_03172_R2,Plate:MR031): 68.4 nM
- potency estimated from few doses (ERN1; compound concentrations:100 nM and 1000 nM (sheet 'Lestaurtinib' of Supplementary Table 1),run:Lestaurtinib_03172_R3,Plate:MR031): 71.8 nM
- potency estimated from few doses (GAK; compound concentrations:100 nM and 1000 nM (sheet 'Lestaurtinib' of Supplementary Table 1),run:Lestaurtinib_02339_R1,Plate:MR001): 681 nM
- potency estimated from few doses (GAK; compound concentrations:100 nM and 1000 nM (sheet 'Lestaurtinib' of Supplementary Table 1),run:Lestaurtinib_02339_R2,Plate:MR001): 515 nM
- potency estimated from few doses (GAK; compound concentrations:100 nM and 1000 nM (sheet 'Lestaurtinib' of Supplementary Table 1),run:Lestaurtinib_02339_R3,Plate:MR001): 744 nM
- potency estimated from few doses (GAK; compound concentrations:100 nM and 1000 nM (sheet 'Lestaurtinib' of Supplementary Table 1),run:Lestaurtinib_02364_R2,Plate:MR002): 838 nM
- potency estimated from few doses (GAK; compound concentrations:100 nM and 1000 nM (sheet 'Lestaurtinib' of Supplementary Table 1),run:Lestaurtinib_02364_R3,Plate:MR002): 670 nM
- potency estimated from few doses (GAK; compound concentrations:100 nM and 1000 nM (sheet 'Lestaurtinib' of Supplementary Table 1),run:Lestaurtinib_02367_R1,Plate:MR003): 703 nM
- potency estimated from few doses (GAK; compound concentrations:100 nM and 1000 nM (sheet 'Lestaurtinib' of Supplementary Table 1),run:Lestaurtinib_02367_R2,Plate:MR003): 797 nM
- potency estimated from few doses (GAK; compound concentrations:100 nM and 1000 nM (sheet 'Lestaurtinib' of Supplementary Table 1),run:Lestaurtinib_02367_R3,Plate:MR003): 731 nM
- potency estimated from few doses (GAK; compound concentrations:100 nM and 1000 nM (sheet 'Lestaurtinib' of Supplementary Table 1),run:Lestaurtinib_02381_R2,Plate:MR004): 635 nM
- potency estimated from few doses (GAK; compound concentrations:100 nM and 1000 nM (sheet 'Lestaurtinib' of Supplementary Table 1),run:Lestaurtinib_02407_R1,Plate:MR005): 718 nM
- potency estimated from few doses (GAK; compound concentrations:100 nM and 1000 nM (sheet 'Lestaurtinib' of Supplementary Table 1),run:Lestaurtinib_02407_R2,Plate:MR005): 809 nM
- potency estimated from few doses (GAK; compound concentrations:100 nM and 1000 nM (sheet 'Lestaurtinib' of Supplementary Table 1),run:Lestaurtinib_02407_R3,Plate:MR005): 702 nM
- potency estimated from few doses (GAK; compound concentrations:100 nM and 1000 nM (sheet 'Lestaurtinib' of Supplementary Table 1),run:Lestaurtinib_02422_R1,Plate:MR006): 425 nM
- potency estimated from few doses (GAK; compound concentrations:100 nM and 1000 nM (sheet 'Lestaurtinib' of Supplementary Table 1),run:Lestaurtinib_02422_R2,Plate:MR006): 9.54 nM
- potency estimated from few doses (GAK; compound concentrations:100 nM and 1000 nM (sheet 'Lestaurtinib' of Supplementary Table 1),run:Lestaurtinib_02422_R3,Plate:MR006): 725 nM
- potency estimated from few doses (GAK; compound concentrations:100 nM and 1000 nM (sheet 'Lestaurtinib' of Supplementary Table 1),run:Lestaurtinib_02437_R1,Plate:MR007): 654 nM
- potency estimated from few doses (GAK; compound concentrations:100 nM and 1000 nM (sheet 'Lestaurtinib' of Supplementary Table 1),run:Lestaurtinib_02437_R2,Plate:MR007): 698 nM
- potency estimated from few doses (GAK; compound concentrations:100 nM and 1000 nM (sheet 'Lestaurtinib' of Supplementary Table 1),run:Lestaurtinib_02437_R3,Plate:MR007): 58.5 nM
- potency estimated from few doses (GAK; compound concentrations:100 nM and 1000 nM (sheet 'Lestaurtinib' of Supplementary Table 1),run:Lestaurtinib_02438_R1,Plate:MR008): 700 nM
- potency estimated from few doses (GAK; compound concentrations:100 nM and 1000 nM (sheet 'Lestaurtinib' of Supplementary Table 1),run:Lestaurtinib_02438_R2,Plate:MR008): 667 nM
- potency estimated from few doses (GAK; compound concentrations:100 nM and 1000 nM (sheet 'Lestaurtinib' of Supplementary Table 1),run:Lestaurtinib_02438_R3,Plate:MR008): 750 nM
- potency estimated from few doses (GAK; compound concentrations:100 nM and 1000 nM (sheet 'Lestaurtinib' of Supplementary Table 1),run:Lestaurtinib_02473_R3,Plate:MR010): 59.2 nM
- potency estimated from few doses (GAK; compound concentrations:100 nM and 1000 nM (sheet 'Lestaurtinib' of Supplementary Table 1),run:Lestaurtinib_02482_R1,Plate:MR011): 870 nM
- potency estimated from few doses (GAK; compound concentrations:100 nM and 1000 nM (sheet 'Lestaurtinib' of Supplementary Table 1),run:Lestaurtinib_02482_R2,Plate:MR011): 804 nM
- potency estimated from few doses (GAK; compound concentrations:100 nM and 1000 nM (sheet 'Lestaurtinib' of Supplementary Table 1),run:Lestaurtinib_02482_R3,Plate:MR011): 707 nM
- potency estimated from few doses (GAK; compound concentrations:100 nM and 1000 nM (sheet 'Lestaurtinib' of Supplementary Table 1),run:Lestaurtinib_02487_R2,Plate:MR012): 783 nM
- potency estimated from few doses (GAK; compound concentrations:100 nM and 1000 nM (sheet 'Lestaurtinib' of Supplementary Table 1),run:Lestaurtinib_02496_R1,Plate:MR013): 552 nM
- potency estimated from few doses (GAK; compound concentrations:100 nM and 1000 nM (sheet 'Lestaurtinib' of Supplementary Table 1),run:Lestaurtinib_02496_R2,Plate:MR013): 507 nM
- potency estimated from few doses (GAK; compound concentrations:100 nM and 1000 nM (sheet 'Lestaurtinib' of Supplementary Table 1),run:Lestaurtinib_02496_R3,Plate:MR013): 639 nM
